Compounds with a hit are over-represented: about 18% of the library has one in this group of screens.
IL-1B inflam inh = qHTS for Inhibitors of Inflammasome Signaling: IL-1-beta AlphaLISA Primary Screen | 360,000 tested, 4.7% active | activity change, % at 57.5 µM | AID 743279, 2014 | THP-1 LPS/ATP IL-1B secretion, AlphaLISA, 16 h; active compounds read low; in the data active means activity change below about -50%; inconclusive means mostly about -30% to -49%
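THP-1 cells pretreated 1 hr with compounds (up to 57.5 uM final), then stimulated with LPS (250 ng/mL final) plus ATP (1.25 mM final); secreted IL-1B measured by AlphaLISA after 16 hr, decreased signal indicating inhibition.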
CtBP-E1A inh = qHTS Assay for Inhibitors of the CtBP/E1A Interaction; CtBP / adenovirus E1A interaction (AlphaScreen); AlphaScreen GST-E1A/His-CtBP binding, 1536-well; active compounds read low; activity change, % (test concentration not listed); 340,000 tested, 0.49% active; AID 651724, 2012; in the data active means activity change below about -65%; inconclusive means mostly about -30% to -63%
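Protein mix (5X: 125 nM each GST-E1A, His-CtBP) was incubated with pinned compound 2 h at 37 deg C in dark, in 50 mM Tris pH 8.0 buffer with 300 mM NaCl. Glutathione donor and nickel acceptor beads followed; AlphaScreen signal read after 1 h.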
DT40 TDP1 no CPT = qHTS for Inhibitors of human tyrosyl-DNA phosphodiesterase 1 (TDP1): qHTS in cells in absence of CPT; DT40 Tdp1-/- hTDP1 cells, no CPT, ATP luminescence, 48 h; Potency, µM (doses to about 46.2 µM), without a hit: top-dose activity change, negative = growth inhibition, most hits filed as inhibitors; 420,000 tested, 15% active; further: potency means the concentration at half of the fitted maximal effect; nearly all actives have a fitted effect of over 55% in size
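DT40 Tdp1-/-;hTDP1 cells, no CPT (DMSO vehicle only), 400 cells/well; compounds pin-transferred; ≥48 hr, 37 °C; CellTiter-Glo 30 min RT dark, luminescence read.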
TDP1 inh = qHTS Assay for Inhibitors of Tyrosyl-DNA Phosphodiesterase (TDP1) | Tyrosyl-DNA phosphodiesterase 1 (Homo sapiens), Q9NUW8 | recombinant TDP1, AlphaScreen DNA substrate cleavage | Potency, µM (highest dose often 130 µM), for the others: at the top dose activity change, negative = inhibition, usual class: inhibitors | 350,000 tested, 0.28% active | AID 485290, 2010; further: potency means the concentration at half of the fitted maximal effect; nearly all actives have a fitted effect of over 40% in size
Target sequence (Q9NUW8 whole entry, looked up): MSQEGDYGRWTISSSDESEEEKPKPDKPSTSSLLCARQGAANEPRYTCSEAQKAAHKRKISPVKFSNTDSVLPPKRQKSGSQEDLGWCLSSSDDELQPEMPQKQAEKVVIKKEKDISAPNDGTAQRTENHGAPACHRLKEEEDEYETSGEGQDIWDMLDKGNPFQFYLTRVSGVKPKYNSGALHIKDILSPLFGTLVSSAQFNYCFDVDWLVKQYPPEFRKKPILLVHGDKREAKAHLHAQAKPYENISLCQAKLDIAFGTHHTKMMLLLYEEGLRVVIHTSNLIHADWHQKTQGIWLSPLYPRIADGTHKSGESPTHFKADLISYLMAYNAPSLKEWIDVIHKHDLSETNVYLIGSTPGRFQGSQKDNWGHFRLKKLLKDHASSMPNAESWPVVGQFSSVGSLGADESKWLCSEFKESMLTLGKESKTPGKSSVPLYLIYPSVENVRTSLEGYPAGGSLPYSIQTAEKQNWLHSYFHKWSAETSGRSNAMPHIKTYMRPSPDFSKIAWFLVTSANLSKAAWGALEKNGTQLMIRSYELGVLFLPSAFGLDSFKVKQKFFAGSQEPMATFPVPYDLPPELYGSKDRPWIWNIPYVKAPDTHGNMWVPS
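AlphaScreen read-out: signal falls as enzyme removes the 3' tyrosine-FITC from a 5'-biotinylated DNA oligo (15 nM, 5 min, RT). Enzyme was E. coli-made recombinant Tdp1 at 1 nM, exposed to compound for 15 min beforehand; beads 10 ug/ml, 10 min.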
Six1-Eya2 blk = qHTS Assay for Inhibitors of the Six1/Eya2 Interaction. AID 651725, 2012. AlphaScreen GST-Six1/His-Eya2 binding, biochemical; active compounds read low. Homeobox protein SIX1 (Homo sapiens) + Protein phosphatase EYA2 (Homo sapiens), …. 360,000 tested, 0.56% active. activity change, % (test concentration not listed); in the data active means activity change below about -65%; inconclusive means mostly about -30% to -63%
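Homogeneous AlphaScreen proximity assay pairing GST-Six1 with His-tagged Eya2 (added as 5X mix: 250 nM and 500 nM) in 50 mM Tris pH 8.0, 300 mM NaCl, 1 mM TCEP. Glutathione donor and nickel acceptor beads; 1 h, 37 °C, dark.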
TDP1 cell CPT = qHTS for Inhibitors of human tyrosyl-DNA phosphodiesterase 1 (TDP1): qHTS in cells in presence of CPT; 420,000 tested, 12% active; Potency, µM (titrated, usually from 46.2 µM), for the others: at the highest dose activity change, negative = growth inhibition, actives largely listed as inhibitors; AID 686979, 2013; chicken DT40 Tdp1-/-;hTDP1 cells + 20 nM CPT, ATP luminescence, 48 h; further: potency means the concentration at half of the fitted maximal effect; nearly all actives have a fitted effect of over 55% in size
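Chicken DT40 Tdp1-/- cells stably complemented with human TDP1 were seeded at 400 cells/well in medium containing 20 nM camptothecin, exposed to pin-transferred compounds, and grown at 37 °C for at least 48 hr. Viability was read as ATP luminescence.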
The depositor's hits bear a star; i = inactive; ? = inconclusive; · = no result shown; [ ] = dose if it differs, or a comment. Unless noted, the call rests on the fitted dose curve; in most records, active means well fitted curve in the direction sought with a large enough effect; inconclusive means small, poorly fitted or top-dose-only effect, or another doubt; inactive means no such curve, though single readings can be large; an effect the other way counts as inactive or inconclusive. On the % scale 0 is the no-effect control and ±100 the full control effect.

SMILES	IL-1B inflam inh	CtBP-E1A inh	DT40 TDP1 no CPT	TDP1 inh	Six1-Eya2 blk	TDP1 cell CPT
CC1(C)Cc2ccccc2C2=NNC(=O)C2=N1	-100.1*	-13.8	10.3µM*	0.0%	-5.1	16.4µM*
Cc1cc(Br)c(NC(=O)COC(=O)c2ccc[n+]([O-])c2)c(Br)c1	0.7	0.5	-1.8%	1.5%	3.5	6.2%
O=C(Nc1cc(S(=O)(=O)N2CCOCC2)ccc1Cl)c1cc([N+](=O)[O-])ccc1Cl	-97.4*	-1.4	14.6µM*	2.0%	-2.7	?
Oc1ccc2ccccc2c1CNc1ccccc1	-29.4	-2.0	?	·	4.0	?
COc1ccc(-c2c3c(cc4ncn(Cc5ccccc5)c24)COC3=O)cc1	17.8	-3.0	23.1µM*	1.7%	-3.8	?
Cc1cccn2c(=O)c3cc(C(=O)NCc4ccccc4)c(=N)n(CCOCCO)c3nc12	·	·	25.9µM*	·	·	11.6µM*
CCc1nc2ccc(C(=O)Nc3cccc(OC)c3)cn2c1N(C)CCCc1ccccc1	-50.8*	-9.4	?	·	-10.3	?
O=C(Nc1ccc(Cl)c(Cl)c1)C1=Cc2ccccc2OC1	?	9.8	23.1µM*	-0.5%	15.5	?
CCOC(=O)C1=C(COC(=O)c2cccnc2SC)NC(=O)NC1C (stereo not given)	?	7.4	-0.5%	-18.3%	-2.4	3.5%
COC(=O)c1ccc2c(=O)[nH]c(CCl)nc2c1	-97.1*	8.8	14.6µM*	5.3%	0.0	11.6µM*
COc1ccccc1N1CCN(C(=O)c2cc(N3C(=O)C4C5CCC(C5)C4C3=O)ccc2Cl)CC1 (stereo not given)	11.0	5.2	?	2.6%	0.9	?
CN(C)c1ccc(-c2noc(C3CCN(C(=O)Nc4ccc(Cl)cc4)CC3)n2)cc1	-24.0	-1.9	?	5.6%	0.2	?
Cn1c(=O)cc(Nc2ccc(Cl)cc2)[nH]c1=O	40.9	2.6	20.6µM*	·	-3.7	?
COc1ccc2[nH]c(=O)c(CNc3ccccc3C)cc2c1	39.5	0.0	23.1µM*	·	0.3	9.2µM*
CC(C)(CNC(=O)C1c2ccccc2-c2ccccc21)N1CCOCC1	-67.7*	0.3	1.7%	-3.3%[0.0935 µM]	6.2	9.1%
CC(OC(=O)c1cccnc1Cl)C(=O)Nc1ccc2c(c1)OCO2 (stereo not given)	12.5	·	20.6µM*	-0.1%	-0.9	?
Cc1ccc(CNC(=O)OC2CC3CC2[C@H]2CCCCN2C3=O)cc1 (stereo not given in full)	12.3	1.2	-30.0%	·	14.6	-16.5%
Brc1ccccc1Cn1cnc2ccccc21	10.5	·	20.6µM*	·	-4.7	?
O=C(NC1CCCC1)c1cccc2c1C(=O)c1ccc(/C=C/c3ccccc3)cc1S2(=O)=O	33.4	-10.4	18.4µM*	-0.2%	0.5	?
CCOC(=O)c1ccc2nc(C)c(CCC(C)=O)c(Cl)c2c1	3.9	1.1	-1.6%	-6.7%	20.6	-8.0%
CCOC(=O)N1CCN(C(=O)CSc2nc3c([nH]c4ccccc43)c(=O)n2CCOC)CC1	i	5.8	18.4µM*	2.5%	-4.4	?
CC(C)(C)c1ccc(/C=N/NC(=S)NC2CCCCC2)cc1	-29.5	-9.9	11.6µM*	7.9%	-16.8	14.6µM*
CC1CN(C(=O)N(C)C)CCN1C(=O)N(C)C (stereo not given)	1.2	10.7	-9.4%	0.0%	-21.9	-5.4%
Cc1ccc(C)c(Nc2cc(C)nc3ncnn23)c1	2.7	-0.3	-0.9%	·	-6.1	28.6%
COc1ccc(-c2ncccc2O)cc1	-3.4	-5.4	-8.5%	-2.2%	5.2	0.0%
SMILES	IL-1B inflam inh	CtBP-E1A inh	DT40 TDP1 no CPT	TDP1 inh	Six1-Eya2 blk	TDP1 cell CPT
O=C(CN1CCOCC1)Nc1ccc(-c2nc3ccccc3[nH]2)cc1	2.4	-17.1	-0.8%	-1.5%	-13.7	-11.8%
Cc1cc(C)c2cc(C(=O)N3CCN(c4ncccc4C(F)(F)F)CC3)[nH]c2c1	-20.4	-24.5	14.6µM*	·	-7.5	?
O=C(NCCc1ccccc1F)[C@@H]1CSC2c3ccccc3C(=O)N21 (stereo not given in full)	9.2	1.3	-1.9%	-1.9%	3.6	-24.3%
CCOc1ccc(-n2cc(-c3ccccc3)c3c(NC4CCCC4)ncnc32)cc1	·	·	13µM*	5.2%	·	14.6µM*
C=CCc1ccccc1OCC(=O)OCCNC(=O)c1cccnc1	10.1	4.3	-2.8%	4.0%	1.9	-25.5%
Cc1cccc(N2CCN(CC(O)COc3ccc(Cl)cc3)CC2)c1 (stereo not given)	?	·	13µM*	2.5%	5.5	?
CCCCCc1cc(=O)oc2c(C(CCN3CCN(c4ccccc4)CC3)c3ccc4c(c3)OCO4)c(OC)cc(OC)c12 (stereo not given)	18.4	-18.2	16.4µM*	7.1%	?	25.9µM*
COc1ccc(OC)c(CN2C(=O)CCC2(C)c2nnnn2-c2c(C)cccc2C)c1 (stereo not given)	-4.9	3.0	-29.1%	·	-1.3	?
Cc1ccc(S(=O)(=O)NCC(c2ccco2)N2CCc3ccccc3C2)cc1 (stereo not given)	1.6	3.0	?	-3.0%	16.7	23.1µM*
Cc1nn(-c2ccccc2)c(Oc2ccc(F)cc2)c1/C=N/n1cnnc1	-11.1	1.5	0.5%	6.1%	0.3	10.7%
Cc1oc(C(C)(C)C)cc1C(=O)N1CCN(c2ncccc2C(F)(F)F)CC1	-6.1	-2.9	23.1µM*	-3.5%	-14.2	?
